{"source": "PubChem BioAssay (NCI)", "note": "The panel holds about 83,000 compounds, 20% with a hit somewhere; the sample as a whole holds those more often.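 The test compound was applied at a single concentration to cells in 96-well plates for 48 hours, and percent growth was recorded.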 Active and inactive are the calls of the source. The calls were made as follows: active = growth percent below 10; inactive = the rest.", "data": [{"system": "MALME-3M melanoma", "assay": "NCI-60 one-dose screen, 48 h (100 = growth as untreated, 0 = no growth, -100 = all killed)", "conditions": "10 µM unless noted", "values": [{"smiles": "N#C/C(=C\\c1ccc(Br)cc1)n1nnc2cccc(F)c21", "growth": "37.7% (inactive)"}, {"smiles": "COc1cc2oc(-c3cccc(C(=O)Nc4ccc(Cl)cc4)c3)cc(=O)c2c(OC)c1OC", "growth": "14.2% (inactive)"}, {"smiles": "CS(=O)(=O)c1ccc(-c2cc(-c3nnc(SCC(=O)Nc4ccc(C(=O)/C=C/c5ccc(Cl)cc5)cc4)n3-c3ccccc3)c3ccccc3n2)cc1", "growth": "104% (inactive)"}, {"smiles": "COc1ccccc1OCC(=O)N1CCCCCC1", "growth": "89.2% (inactive)"}, {"smiles": "NC(=O)c1cccc(-n2ccc3cc(NC(=O)Nc4cc(C(F)(F)F)cc(C(F)(F)F)c4)ccc32)n1", "growth": "43.1% (inactive)"}, {"smiles": "COc1cc2nc(-c3ccc(C(F)(F)F)cc3)cc(OCCCN3CCCCC3)c2cc1OC", "growth": "39.9% (inactive)"}, {"smiles": "COc1ccc2c(Nc3ccc(NS(C)(=O)=O)cc3)c3ccccc3nc2c1", "growth": "-50.7% (active)"}, {"smiles": "C=CCn1c(SCC(=O)Nc2ccc(C(=O)/C=C/c3cc(OC)c(OC)c(OC)c3)cc2)nnc1-c1cc(-c2ccc(S(C)(=O)=O)cc2)nc2ccccc12", "growth": "89.3% (inactive)"}, {"smiles": "CN(C)c1ccc(-c2c(C#N)c(N)n3nc(N)c(C#N)c3c2C#N)cc1", "growth": "116% (inactive)"}, {"smiles": "CCCCCN1C=C/C(=C\\C(=O)N(C)c2cccc3ccccc23)c2ccccc21", "growth": "94% (inactive)"}, {"smiles": "CCCCCOc1ccc(/C=N/Nc2cc(C)nc3ccc(Br)cc23)cc1", "growth": "-35.9% (active)"}, {"smiles": "COc1cccc(C(Cc2ccccc2)Nc2ccccc2)c1OC", "note": "(stereo unspecified)", "growth": "98.9% (inactive)"}, {"smiles": "Cc1ccc(Nc2cc(=S)nc(N)[nH]2)cc1C", "growth": "100% (inactive)"}, {"smiles": "O=S(=O)(O)c1cc(O)c2c(N=Nc3ccc(Nc4ccccc4)c4c(S(=O)(=O)O)cccc34)cc(S(=O)(=O)O)cc2c1", "growth": "130% (inactive)"}, {"smiles": "COc1cc2c(cc1[N+](=O)[O-])-c1ccc([N+](=O)[O-])cc1/C2=N\\O", "growth": "116% (inactive)"}, {"smiles": "CS(=O)(=O)OCCN(CCOS(C)(=O)=O)c1ccc(/C=N/Nc2ccc([N+](=O)[O-])cc2[N+](=O)[O-])cc1", "growth": "86.8% (inactive)"}, {"smiles": "COc1cc2c(cc1[N+](=O)[O-])-c1ccc([N+](=O)[O-])cc1/C2=N/NC(N)=S", "growth": "93.7% (inactive)"}, {"smiles": "CN(C)C(C(N)=O)c1ccc(Cl)cc1", "note": "(stereo unspecified)", "growth": "103% (inactive)"}, {"smiles": "CC(C)(C)OC(=O)N1CCN(c2ccc(N)cc2)C(=O)C1", "growth": "106% (inactive)"}, {"smiles": "CC(=O)OCC(=O)C1(O)C(C)CC2C3C=C(C)C4=Cc5c(cnn5-c5ccccc5)CC4(C)C3C(O)CC21C", "note": "(stereo unspecified)", "growth": "25.6% (inactive)"}, {"smiles": "Cc1ccc(C2C3CC4CCCCC4N3[C@@]3(C(=O)Nc4cc(Cl)ccc43)C2C(=O)c2nc3ccccc3[nH]2)cc1", "note": "(stereo partly specified)", "growth": "33.9% (inactive)"}, {"smiles": "COc1ccc(-n2cc(-c3cc(OC)c(OC)c(OC)c3)n(C(C)=O)c2=O)cc1", "growth": "79.4% (inactive)"}, {"smiles": "C=C(C)[C@@H]1CC[C@]2(C(=O)N3CCN(C)CC3)CC[C@]3(C)[C@H](CC[C@@H]4[C@@]5(C)CCC(=O)C(C)(C)[C@@H]5CC[C@]43C)[C@@H]12", "growth": "89% (inactive)"}, {"smiles": "NC(=S)N/N=C(/c1ccccc1)c1ccccc1N", "growth": "93.7% (inactive)"}, {"smiles": "COc1ccc(C(=O)c2cc(C)c(OC)c(C)c2)c(OC)c1N(C(=O)C(Cl)Cl)C(=O)C(Cl)Cl", "growth": "58.2% (inactive)"}, {"smiles": "c1ccc(-c2nn(-c3ccccc3)[n+](-c3ccccc3-c3ccccc3)n2)cc1", "growth": "-31.7% (active)"}, {"smiles": "COc1ccc2c(c1)OC13Oc4cc(OC)ccc4C=C1CCCC3=C2", "growth": "70.3% (inactive)"}, {"smiles": "CC(O)(CO)c1ccccc1", "note": "(stereo unspecified)", "growth": "95.3% (inactive)"}, {"smiles": "O=C(Nc1nc(-c2ccccc2Cl)cs1)c1cc(-c2ccccc2)nc2ccc(Cl)cc12", "growth": "63.9% (inactive)"}, {"smiles": "COC(=O)N[C@H]1CCc2cc(OC)c(OC)c(OC)c2-c2ccc(SC)c(=O)cc21", "growth": "37.3% (inactive)"}, {"smiles": "CCCCCCN(C)Cc1ccc(OCCOc2ccc(CN(C)CCCCCC)cc2)cc1", "growth": "-80.6% (active)"}, {"smiles": "CCOC(=O)N1CCc2c(sc3nc4nc[nH]n4c(=O)c23)C1", "growth": "102% (inactive)"}, {"smiles": "CCOC(=O)c1c(C)nc2c(c1N)C(=O)C(=O)N2Cc1ccc(C(F)(F)F)cc1", "growth": "59.3% (inactive)"}, {"smiles": "CC(=O)c1cccc(NS(=O)(=O)c2cccc(C(=O)Nc3ccc(Br)cc3)c2)c1", "growth": "42.1% [25 µM] (inactive)"}, {"smiles": "COc1ccccc1C(C[N+](=O)[O-])c1c(-c2ccccc2)[nH]c2cc(C)ccc12", "note": "(stereo unspecified)", "growth": "61.2% (inactive)"}, {"smiles": "CC(C)Cc1ccc(C(C)C(=O)NCc2c[nH]c3ccc(Cl)cc23)cc1", "note": "(stereo unspecified)", "growth": "98.8% (inactive)"}, {"smiles": "CCCC1C(C(=O)OCC)=C(N)Oc2cc(O)ccc21", "note": "(stereo unspecified)", "growth": "98.8% (inactive)"}, {"smiles": "Cc1ccc(C(=O)Nc2ccccc2C(=O)N/N=C(\\c2ccccc2)c2ccccn2)cc1", "growth": "37.9% (inactive)"}]}, {"system": "MDA-MB-231 breast", "assay": "NCI-60 one-dose screen, 48 h (100 = growth as untreated, 0 = no growth, -100 = all killed)", "conditions": "10 µM unless noted", "values": [{"smiles": "N#C/C(=C\\c1ccc(Br)cc1)n1nnc2cccc(F)c21", "growth": "-1.07% (active)"}, {"smiles": "COc1cc2oc(-c3cccc(C(=O)Nc4ccc(Cl)cc4)c3)cc(=O)c2c(OC)c1OC", "growth": "-3.1% (active)"}, {"smiles": "CS(=O)(=O)c1ccc(-c2cc(-c3nnc(SCC(=O)Nc4ccc(C(=O)/C=C/c5ccc(Cl)cc5)cc4)n3-c3ccccc3)c3ccccc3n2)cc1", "growth": "92.1% (inactive)"}, {"smiles": "COc1ccccc1OCC(=O)N1CCCCCC1", "growth": "113% (inactive)"}, {"smiles": "NC(=O)c1cccc(-n2ccc3cc(NC(=O)Nc4cc(C(F)(F)F)cc(C(F)(F)F)c4)ccc32)n1", "growth": "65.5% (inactive)"}, {"smiles": "COc1cc2nc(-c3ccc(C(F)(F)F)cc3)cc(OCCCN3CCCCC3)c2cc1OC", "growth": "27.7% (inactive)"}, {"smiles": "COc1ccc2c(Nc3ccc(NS(C)(=O)=O)cc3)c3ccccc3nc2c1", "growth": "3.5% (active)"}, {"smiles": "C=CCn1c(SCC(=O)Nc2ccc(C(=O)/C=C/c3cc(OC)c(OC)c(OC)c3)cc2)nnc1-c1cc(-c2ccc(S(C)(=O)=O)cc2)nc2ccccc12", "growth": "77.7% (inactive)"}, {"smiles": "CN(C)c1ccc(-c2c(C#N)c(N)n3nc(N)c(C#N)c3c2C#N)cc1", "growth": "43.2% (inactive)"}, {"smiles": "CCCCCN1C=C/C(=C\\C(=O)N(C)c2cccc3ccccc23)c2ccccc21", "growth": "106% (inactive)"}, {"smiles": "CCCCCOc1ccc(/C=N/Nc2cc(C)nc3ccc(Br)cc23)cc1", "growth": "-51.4% (active)"}, {"smiles": "COc1cccc(C(Cc2ccccc2)Nc2ccccc2)c1OC", "note": "(stereo unspecified)", "growth": "97.4% (inactive)"}, {"smiles": "Cc1ccc(Nc2cc(=S)nc(N)[nH]2)cc1C", "growth": "80.6% (inactive)"}, {"smiles": "O=S(=O)(O)c1cc(O)c2c(N=Nc3ccc(Nc4ccccc4)c4c(S(=O)(=O)O)cccc34)cc(S(=O)(=O)O)cc2c1", "growth": "102% (inactive)"}, {"smiles": "COc1cc2c(cc1[N+](=O)[O-])-c1ccc([N+](=O)[O-])cc1/C2=N\\O", "growth": "87.4% (inactive)"}, {"smiles": "CS(=O)(=O)OCCN(CCOS(C)(=O)=O)c1ccc(/C=N/Nc2ccc([N+](=O)[O-])cc2[N+](=O)[O-])cc1", "growth": "71.6% (inactive)"}, {"smiles": "COc1cc2c(cc1[N+](=O)[O-])-c1ccc([N+](=O)[O-])cc1/C2=N/NC(N)=S", "growth": "74.4% (inactive)"}, {"smiles": "CN(C)C(C(N)=O)c1ccc(Cl)cc1", "note": "(stereo unspecified)", "growth": "98.3% (inactive)"}, {"smiles": "CC(C)(C)OC(=O)N1CCN(c2ccc(N)cc2)C(=O)C1", "growth": "98.8% (inactive)"}, {"smiles": "CC(=O)OCC(=O)C1(O)C(C)CC2C3C=C(C)C4=Cc5c(cnn5-c5ccccc5)CC4(C)C3C(O)CC21C", "note": "(stereo unspecified)", "growth": "-11.2% (active)"}, {"smiles": "Cc1ccc(C2C3CC4CCCCC4N3[C@@]3(C(=O)Nc4cc(Cl)ccc43)C2C(=O)c2nc3ccccc3[nH]2)cc1", "note": "(stereo partly specified)", "growth": "30.6% (inactive)"}, {"smiles": "COc1ccc(-n2cc(-c3cc(OC)c(OC)c(OC)c3)n(C(C)=O)c2=O)cc1", "growth": "86.4% (inactive)"}, {"smiles": "C=C(C)[C@@H]1CC[C@]2(C(=O)N3CCN(C)CC3)CC[C@]3(C)[C@H](CC[C@@H]4[C@@]5(C)CCC(=O)C(C)(C)[C@@H]5CC[C@]43C)[C@@H]12", "growth": "79.4% (inactive)"}, {"smiles": "NC(=S)N/N=C(/c1ccccc1)c1ccccc1N", "growth": "85.8% (inactive)"}, {"smiles": "COc1ccc(C(=O)c2cc(C)c(OC)c(C)c2)c(OC)c1N(C(=O)C(Cl)Cl)C(=O)C(Cl)Cl", "growth": "13.2% (inactive)"}, {"smiles": "c1ccc(-c2nn(-c3ccccc3)[n+](-c3ccccc3-c3ccccc3)n2)cc1", "growth": "35.5% (inactive)"}, {"smiles": "COc1ccc2c(c1)OC13Oc4cc(OC)ccc4C=C1CCCC3=C2", "growth": "32% (inactive)"}, {"smiles": "CC(O)(CO)c1ccccc1", "note": "(stereo unspecified)", "growth": "97.7% (inactive)"}, {"smiles": "O=C(Nc1nc(-c2ccccc2Cl)cs1)c1cc(-c2ccccc2)nc2ccc(Cl)cc12", "growth": "46.8% (inactive)"}, {"smiles": "COC(=O)N[C@H]1CCc2cc(OC)c(OC)c(OC)c2-c2ccc(SC)c(=O)cc21", "growth": "-22.3% (active)"}, {"smiles": "CCCCCCN(C)Cc1ccc(OCCOc2ccc(CN(C)CCCCCC)cc2)cc1", "growth": "4.17% (active)"}, {"smiles": "CCOC(=O)N1CCc2c(sc3nc4nc[nH]n4c(=O)c23)C1", "growth": "99.9% (inactive)"}, {"smiles": "CCOC(=O)c1c(C)nc2c(c1N)C(=O)C(=O)N2Cc1ccc(C(F)(F)F)cc1", "growth": "75.6% (inactive)"}, {"smiles": "CC(=O)c1cccc(NS(=O)(=O)c2cccc(C(=O)Nc3ccc(Br)cc3)c2)c1", "growth": "73.8% [25 µM] (inactive)"}, {"smiles": "COc1ccccc1C(C[N+](=O)[O-])c1c(-c2ccccc2)[nH]c2cc(C)ccc12", "note": "(stereo unspecified)", "growth": "55.4% (inactive)"}, {"smiles": "CC(C)Cc1ccc(C(C)C(=O)NCc2c[nH]c3ccc(Cl)cc23)cc1", "note": "(stereo unspecified)", "growth": "82.2% (inactive)"}, {"smiles": "CCCC1C(C(=O)OCC)=C(N)Oc2cc(O)ccc21", "note": "(stereo unspecified)", "growth": "93.6% (inactive)"}, {"smiles": "Cc1ccc(C(=O)Nc2ccccc2C(=O)N/N=C(\\c2ccccc2)c2ccccn2)cc1", "growth": "34.4% (inactive)"}]}]}
